{"source": "PubChem BioAssay (EPA / NIEHS)", "note": "Records with an inconclusive call do not appear. The source made the active and inactive calls. The calls were made as follows: active = hit-call score of the fitted dose curve at least 0.9, where 1 is the maximum; inconclusive = response in the unintended direction; inactive = score below 0.9.", "data": [{"test_system": "not listed separately", "assay": "VALA_MIGHUV2_WoundArea: VALA Sciences human Umbilical Vein Endothelial Cell Migration (MIGHUV) Assay, Area of Scratch Wound after Recovery (AID 2284316)", "experimental": "VALA_MIGHUV2_BCatenin is a cell-based, multiplexed assay that uses umbilical vein-derived endothelial cells (HUVEC). Measurements were taken 24 hours after chemical dosing in a 96-well plate.VALA_MIGHUV2_WoundArea is the one of two assay components measured from the VALA_MIGHUV2 assay. It is designed to make measurements of endothelial migration, a form of morphology reporter, as detected with fluorescence intensity signals by HCS Fluorescent Imaging technology. Data from the assay component VALA_MIGHUV2_WoundArea was analyzed at the endpoint, VALA_MIGHUV2_WoundArea, in the positive analysis fitting direction relative to DMSO as the negative control and baseline of activity. Using a type of morphology reporter, gain-of-signal activity can be used to understand developmental effects. To generalize the intended target to other relatable targets, this assay endpoint is annotated to the neurodevelopment intended target family, where the subfamily is migration.\nCells were seeded on 384-well microplates (day-0) at a density of 9000 cells per well for detection of wound area recovery or 4000 cells per well for detection of beta-catenin (CTNB) immunoreactivity and incubated in Endothelial Cell Growth Medium (CAI, San Diego; catalog 211-500). After 24 hours of culture, the HUVEC plates were scratched using a custom scratch head with the Bravo liquid handling system. This created a 'wound' area without cells in each well. Test chemical was added within 30 min, each tested in 3-replicates across a 6-point concentration response (0.1 % DMSO vehicle control). 'ScratchOnly' Plates were incubated for a 24 h 'wound recovery' period and then fixed with 4% paraformaldehyde. Hoechst dye was used to visualize cell nuclei in the wound area, and CTNB immunofluorescence for visualizing CTNB-positive nuclei (beta-Catenin (L54E2) Mouse mAb (IF Preferred) 2677; Cell Signaling Technology, Danvers, MA). […]", "values": [{"compound": "CN(C)[C@@H]1C(=O)C(C(N)=O)=C(O)[C@@]2(O)C(=O)C3=C(O)c4c(O)cccc4[C@@](C)(O)[C@H]3[C@H](O)[C@@H]12", "AC50": "50 µM (active)"}, {"compound": "CC1=NNC(=O)N(/N=C/c2cccnc2)C1", "outcome": "inactive"}, {"compound": "S=C1NCCN1", "outcome": "inactive"}]}, {"test_system": "IYD (gene 389434)", "assay": "CCTE_GLTED_hIYD: CCTE's human Iodotyrosine Deiodinase (xIYD) Inhibition Assay, Great Lakes Toxicology and Ecology Division (GLTED) Lab (AID 2284317);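 also: cell-free human IYD enzyme made in baculovirus insect cells; iodide freed from monoiodotyrosine measured by cerium arsenite color change at 420 nm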", "method_in_brief": "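Iodide liberated from monoiodotyrosine by baculovirus-expressed human IYD over 3 h was determined colorimetrically (Sandell-Kolthoff, 420 nm) after Dowex separation; inhibition is loss of signal versus DMSO.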", "values": [{"compound": "CCOP(=O)(OCC)Oc1cc(C)nc(C(C)C)n1", "outcome": "inactive"}, {"compound": "CCCOCC(=Nc1ccc(Cl)cc1C(F)(F)F)n1ccnc1", "outcome": "inactive"}, {"compound": "CC(C)[C@H](C(=O)O[C@H](C#N)c1cccc(Oc2ccccc2)c1)c1ccc(Cl)cc1", "outcome": "inactive"}, {"compound": "CCCCSP(=O)(SCCCC)SCCCC", "outcome": "inactive"}]}, {"test_system": "not listed separately", "assay": "CCTE_Mundy_HCI_iCellGluta_NOG_NeuriteLength: CCTE's Neurite Outgrowth Assay in iCellGluta cells for Neurite Length, Mundy Lab (AID 2284318)", "method_in_brief": "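Automated high-content imaging of betaIII-tubulin (Alexa Fluor-488) and Hoechst-stained cells gave neurite length, normalized to the DMSO baseline.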", "values": [{"compound": "CCOP(=O)(OCC)Oc1cc(C)nc(C(C)C)n1", "outcome": "inactive"}, {"compound": "CSC1=N[C@@](C)(c2ccccc2)C(=O)N1Nc1ccccc1", "outcome": "inactive"}, {"compound": "CCOP(=S)(OCC)OC(Cl)C(Cl)(Cl)Cl", "note": "(stereo not given)", "outcome": "inactive"}, {"compound": "CN(C)[C@@H]1C(=O)C(C(N)=O)=C(O)[C@@]2(O)C(=O)C3=C(O)c4c(O)cccc4[C@@](C)(O)[C@H]3[C@H](O)[C@@H]12", "AC50": "24.6 µM (active)"}, {"compound": "CCOP(=S)(OCC)Oc1ccc([N+](=O)[O-])cc1", "outcome": "inactive"}, {"compound": "O=[N+]([O-])c1cc(C(F)(F)F)c(Cl)c([N+](=O)[O-])c1Nc1ncc(C(F)(F)F)cc1Cl", "AC50": "0.714 µM (active)"}, {"compound": "CON=C(C(=O)OC)c1ccccc1CON=C(C)c1cccc(C(F)(F)F)c1", "AC50": "13.3 µM (active)"}, {"compound": "CCOP(=S)(Oc1cnc(C(C)(C)C)nc1)OC(C)C", "note": "(stereo not given)", "AC50": "21 µM (active)"}, {"compound": "CCCCSP(=O)(SCCCC)SCCCC", "outcome": "inactive"}, {"compound": "COP(=O)(OC)OC(Br)C(Cl)(Cl)Br", "note": "(stereo not given)", "AC50": "13.5 µM (active)"}, {"compound": "C=C(C)[C@H]1Cc2c(ccc3c2O[C@@H]2COc4cc(OC)c(OC)cc4[C@@H]2C3=O)O1", "AC50": "0.121 µM (active)"}, {"compound": "CN1COCN(Cc2cnc(Cl)s2)C1=N[N+](=O)[O-]", "outcome": "inactive"}, {"compound": "CCCSP(=O)(OCC)SCCC", "outcome": "inactive"}, {"compound": "CC1=NNC(=O)N(/N=C/c2cccnc2)C1", "outcome": "inactive"}, {"compound": "CC[C@H](C)[C@H]1O[C@]2(C=C[C@@H]1C)C[C@@H]1C[C@@H](C/C=C(\\C)[C@@H](O[C@H]3C[C@H](OC)[C@@H](O[C@H]4C[C@H](OC)[C@@H](NC)[C@H](C)O4)[C@H](C)O3)[C@@H](C)/C=C/C=C3\\CO[C@@H]4[C@H](O)C(C)=C[C@@H](C(=O)O1)[C@]34O)O2", "AC50": "0.811 µM (active)"}, {"compound": "CC(C)N(C(=O)SCC(Cl)=C(Cl)Cl)C(C)C", "AC50": "20.2 µM (active)"}, {"compound": "S=C1NCCN1", "outcome": "inactive"}, {"compound": "CCOP(=O)(NC(C)C)Oc1ccc(SC)c(C)c1", "note": "(stereo not given)", "outcome": "inactive"}]}]}
